From the supplement of paper PMC10849652
About 7,900 targets were measured; listed, in parts, are those with a hit and a random draw of the rest. About 0.6% of all pairs of compound and target were hits.

What follows are targets tested with CNc1nc(-c2ccc3c(N)n[nH]c3c2)cc(N2C[C@@H](C(=O)NC3CCCCC3)CC[C@H]2C)n1 (assay: log2 fold change, soluble protein after heating vs DMSO (PISA); higher = thermal stabilisation; K562 cells, 10 uM, 30 min; active = over 0.2 and 3.5 SD of the protein, either way, in both replicates (recomputed)).
Outline: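 Thermal stability values are relative to control samples and come from duplicates. They are expressed as log2 fold changes. For measurement, K562 cells (2×10^6 cells/mL) received 10 μM compound for 30 min, and aliquots were heated for 3 min over 48°C-58°C, pooled, and extracted at 4°C in PBS with 0.5% NP-40. Soluble protein, the supernatant after 21,000xg for 90 min, was quantified by TMTpro 16plex LC-MS/MS with equalised channel sums.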

UniProt O15021, sequence (O15021 whole entry, looked up): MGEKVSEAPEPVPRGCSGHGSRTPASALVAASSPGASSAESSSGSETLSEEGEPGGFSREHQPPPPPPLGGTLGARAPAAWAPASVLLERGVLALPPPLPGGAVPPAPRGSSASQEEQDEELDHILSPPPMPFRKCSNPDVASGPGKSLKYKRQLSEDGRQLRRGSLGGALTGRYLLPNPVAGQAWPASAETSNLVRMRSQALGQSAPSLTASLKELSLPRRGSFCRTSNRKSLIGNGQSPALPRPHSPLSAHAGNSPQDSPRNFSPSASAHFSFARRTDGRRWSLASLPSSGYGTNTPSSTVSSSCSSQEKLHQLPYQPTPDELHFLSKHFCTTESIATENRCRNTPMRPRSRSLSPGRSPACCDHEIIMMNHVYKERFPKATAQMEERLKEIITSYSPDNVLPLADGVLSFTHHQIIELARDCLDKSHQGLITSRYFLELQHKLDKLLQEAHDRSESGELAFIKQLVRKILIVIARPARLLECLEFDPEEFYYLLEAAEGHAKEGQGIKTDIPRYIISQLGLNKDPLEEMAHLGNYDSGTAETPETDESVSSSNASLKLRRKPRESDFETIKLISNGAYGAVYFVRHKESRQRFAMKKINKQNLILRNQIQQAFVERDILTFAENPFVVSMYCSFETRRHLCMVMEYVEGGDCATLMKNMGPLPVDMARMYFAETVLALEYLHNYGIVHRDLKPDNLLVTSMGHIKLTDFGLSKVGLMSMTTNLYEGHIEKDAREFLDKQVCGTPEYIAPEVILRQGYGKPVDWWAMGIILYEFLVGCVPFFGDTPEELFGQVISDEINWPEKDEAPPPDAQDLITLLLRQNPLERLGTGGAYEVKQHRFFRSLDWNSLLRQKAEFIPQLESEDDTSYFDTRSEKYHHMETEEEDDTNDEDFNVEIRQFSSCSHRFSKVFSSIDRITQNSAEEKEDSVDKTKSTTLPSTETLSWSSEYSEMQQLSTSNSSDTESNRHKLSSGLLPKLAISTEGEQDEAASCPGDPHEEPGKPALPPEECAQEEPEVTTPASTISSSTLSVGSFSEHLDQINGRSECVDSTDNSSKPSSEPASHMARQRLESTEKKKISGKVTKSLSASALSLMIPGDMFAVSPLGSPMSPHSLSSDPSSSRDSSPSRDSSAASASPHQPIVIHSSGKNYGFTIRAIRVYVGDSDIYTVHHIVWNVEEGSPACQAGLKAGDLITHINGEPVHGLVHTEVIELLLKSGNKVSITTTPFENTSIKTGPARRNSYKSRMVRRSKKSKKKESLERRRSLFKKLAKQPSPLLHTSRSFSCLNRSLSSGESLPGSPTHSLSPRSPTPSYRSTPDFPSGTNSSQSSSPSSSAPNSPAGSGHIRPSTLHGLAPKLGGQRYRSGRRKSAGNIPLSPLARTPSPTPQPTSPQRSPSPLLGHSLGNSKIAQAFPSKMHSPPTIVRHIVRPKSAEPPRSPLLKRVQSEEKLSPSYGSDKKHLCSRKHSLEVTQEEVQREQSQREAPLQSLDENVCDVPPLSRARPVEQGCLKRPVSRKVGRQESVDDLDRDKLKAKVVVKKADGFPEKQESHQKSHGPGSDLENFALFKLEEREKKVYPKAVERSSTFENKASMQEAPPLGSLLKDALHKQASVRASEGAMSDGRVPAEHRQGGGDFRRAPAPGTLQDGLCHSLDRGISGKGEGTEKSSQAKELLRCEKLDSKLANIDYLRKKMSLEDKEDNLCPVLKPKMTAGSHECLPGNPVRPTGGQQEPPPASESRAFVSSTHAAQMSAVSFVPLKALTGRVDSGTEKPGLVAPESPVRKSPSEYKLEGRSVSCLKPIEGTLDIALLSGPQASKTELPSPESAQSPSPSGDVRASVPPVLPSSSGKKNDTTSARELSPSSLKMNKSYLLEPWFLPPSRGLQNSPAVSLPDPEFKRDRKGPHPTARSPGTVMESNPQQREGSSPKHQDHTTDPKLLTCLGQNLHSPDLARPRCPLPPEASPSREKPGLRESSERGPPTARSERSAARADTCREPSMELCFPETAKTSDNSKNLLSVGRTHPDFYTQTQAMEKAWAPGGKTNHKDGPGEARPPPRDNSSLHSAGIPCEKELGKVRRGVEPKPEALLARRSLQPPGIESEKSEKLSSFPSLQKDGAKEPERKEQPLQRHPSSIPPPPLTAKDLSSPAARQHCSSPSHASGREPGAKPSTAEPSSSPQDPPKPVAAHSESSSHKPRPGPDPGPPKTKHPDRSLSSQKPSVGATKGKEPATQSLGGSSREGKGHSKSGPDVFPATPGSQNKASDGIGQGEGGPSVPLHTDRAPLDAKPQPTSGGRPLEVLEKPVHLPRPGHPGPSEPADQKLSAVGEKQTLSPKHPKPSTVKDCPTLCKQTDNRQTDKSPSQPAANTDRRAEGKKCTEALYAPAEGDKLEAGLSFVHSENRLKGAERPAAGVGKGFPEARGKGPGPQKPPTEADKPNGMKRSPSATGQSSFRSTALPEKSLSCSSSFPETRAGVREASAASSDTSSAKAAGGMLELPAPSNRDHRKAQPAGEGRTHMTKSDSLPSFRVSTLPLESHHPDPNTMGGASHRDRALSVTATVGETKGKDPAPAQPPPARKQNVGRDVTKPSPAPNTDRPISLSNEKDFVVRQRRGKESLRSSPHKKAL
UniProt Q9H6V9, sequence (Q9H6V9 whole entry, looked up): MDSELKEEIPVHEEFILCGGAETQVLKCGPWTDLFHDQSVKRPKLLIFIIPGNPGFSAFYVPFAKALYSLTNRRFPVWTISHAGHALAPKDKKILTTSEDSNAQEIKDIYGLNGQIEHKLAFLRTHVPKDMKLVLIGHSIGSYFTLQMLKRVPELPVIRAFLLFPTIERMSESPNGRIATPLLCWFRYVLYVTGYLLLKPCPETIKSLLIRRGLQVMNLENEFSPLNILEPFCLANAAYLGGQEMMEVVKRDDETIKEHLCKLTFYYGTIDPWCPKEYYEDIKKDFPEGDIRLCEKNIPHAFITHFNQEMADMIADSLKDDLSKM
UniProt P32019, sequence (P32019 whole entry, looked up): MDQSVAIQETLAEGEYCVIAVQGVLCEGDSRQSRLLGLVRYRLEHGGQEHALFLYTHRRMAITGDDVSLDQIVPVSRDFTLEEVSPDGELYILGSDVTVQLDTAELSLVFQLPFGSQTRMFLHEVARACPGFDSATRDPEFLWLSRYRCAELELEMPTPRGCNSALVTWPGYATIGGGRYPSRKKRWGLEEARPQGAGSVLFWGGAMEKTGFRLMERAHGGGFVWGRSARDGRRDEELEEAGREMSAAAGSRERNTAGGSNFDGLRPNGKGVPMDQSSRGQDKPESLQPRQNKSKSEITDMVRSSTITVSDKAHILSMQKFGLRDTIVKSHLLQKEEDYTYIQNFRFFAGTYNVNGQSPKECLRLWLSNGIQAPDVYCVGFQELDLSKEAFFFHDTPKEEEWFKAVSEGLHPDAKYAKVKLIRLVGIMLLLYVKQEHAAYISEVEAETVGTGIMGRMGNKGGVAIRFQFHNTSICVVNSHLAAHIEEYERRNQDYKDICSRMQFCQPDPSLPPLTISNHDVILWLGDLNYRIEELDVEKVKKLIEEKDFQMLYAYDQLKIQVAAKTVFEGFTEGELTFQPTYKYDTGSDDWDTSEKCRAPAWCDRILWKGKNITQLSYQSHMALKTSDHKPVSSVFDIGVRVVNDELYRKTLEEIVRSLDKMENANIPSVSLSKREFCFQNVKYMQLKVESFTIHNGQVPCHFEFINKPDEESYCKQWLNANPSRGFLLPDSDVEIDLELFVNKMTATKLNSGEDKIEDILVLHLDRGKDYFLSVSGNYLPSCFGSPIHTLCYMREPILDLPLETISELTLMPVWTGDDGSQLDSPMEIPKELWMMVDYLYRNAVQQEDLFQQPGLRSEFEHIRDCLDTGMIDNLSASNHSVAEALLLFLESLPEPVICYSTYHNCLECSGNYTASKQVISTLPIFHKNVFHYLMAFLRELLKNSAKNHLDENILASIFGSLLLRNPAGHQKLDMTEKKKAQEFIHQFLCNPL
UniProt P45984, sequence (P45984 whole entry, looked up): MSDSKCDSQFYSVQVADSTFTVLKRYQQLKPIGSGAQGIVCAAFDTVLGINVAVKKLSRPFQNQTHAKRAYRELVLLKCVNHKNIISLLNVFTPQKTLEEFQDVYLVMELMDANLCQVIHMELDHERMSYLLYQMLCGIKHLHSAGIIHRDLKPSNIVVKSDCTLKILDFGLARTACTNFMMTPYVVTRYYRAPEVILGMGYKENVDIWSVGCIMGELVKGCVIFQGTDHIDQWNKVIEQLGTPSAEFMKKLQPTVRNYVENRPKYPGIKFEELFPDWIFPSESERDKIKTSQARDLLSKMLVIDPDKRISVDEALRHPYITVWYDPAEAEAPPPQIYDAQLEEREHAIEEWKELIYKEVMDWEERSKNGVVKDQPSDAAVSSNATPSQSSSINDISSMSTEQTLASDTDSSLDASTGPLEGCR
UniProt Q9UBF1, sequence (Q9UBF1 whole entry, looked up): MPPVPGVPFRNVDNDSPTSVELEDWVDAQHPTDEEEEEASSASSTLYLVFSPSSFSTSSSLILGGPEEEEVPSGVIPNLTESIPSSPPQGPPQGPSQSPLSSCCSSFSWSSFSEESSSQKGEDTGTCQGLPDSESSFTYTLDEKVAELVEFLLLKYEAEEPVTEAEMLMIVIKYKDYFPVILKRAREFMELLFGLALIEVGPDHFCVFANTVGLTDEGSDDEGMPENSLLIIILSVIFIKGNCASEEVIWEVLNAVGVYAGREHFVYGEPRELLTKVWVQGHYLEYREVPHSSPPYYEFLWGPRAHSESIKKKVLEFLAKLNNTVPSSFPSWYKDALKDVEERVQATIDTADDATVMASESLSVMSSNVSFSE
UniProt P33947, sequence (P33947 whole entry, looked up): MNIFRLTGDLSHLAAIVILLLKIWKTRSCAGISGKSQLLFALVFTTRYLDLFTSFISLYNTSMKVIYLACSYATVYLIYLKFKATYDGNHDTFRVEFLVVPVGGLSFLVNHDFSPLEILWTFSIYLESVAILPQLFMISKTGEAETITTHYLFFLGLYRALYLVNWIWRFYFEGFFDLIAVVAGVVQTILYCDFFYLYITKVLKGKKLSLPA

log2 fold change, inactive:
KDM3B (UniProt Q7LBC6) -0.093
MAP2K7 isoform 4 (UniProt O14733) -0.001
MIEF1 (UniProt L0R8F8) -0.074
MARCKSL1 (UniProt P49006) 0.063
MEPCE (UniProt Q7L2J0) 0.049
MCUR1 (UniProt Q96AQ8) 0.014
MED1 (UniProt Q15648) -0.045
LNPEP (UniProt Q9UIQ6) -0.02
IPO7 (UniProt O95373) -0.012
LMNB1 (UniProt P20700) -0.095
MAGEC2 (UniProt Q9UBF1) -0.082
KDELR2 (UniProt P33947) -0.058
INTS7 (UniProt Q9NVH2) -0.003
LMBRD2 (UniProt Q68DH5) -0.037
INPP5B (UniProt P32019) 0.043
IRF2BPL (UniProt Q9H1B7) -0.045
KIF3A (UniProt Q9Y496) 0.037
LNPK (UniProt Q9C0E8) -0.045
LEO1 (UniProt Q8WVC0) -0.055
MCU (UniProt Q8NE86) -0.014
MAP1LC3B2 (UniProt A6NCE7) -0.015
MAST4 (UniProt O15021) -0.006
ILK (UniProt Q13418) 0.031
LARP7 isoform 3 (UniProt Q4G0J3) 0.003
LDAH isoform 2 (UniProt Q9H6V9) -0.043
MFN2 (UniProt O95140) 0.058
MAGOHB (UniProt Q96A72) 0.022
LMNB2 (UniProt Q03252) -0.073
LTV1 (UniProt Q96GA3) 0.081
KLHL18 (UniProt O94889) 0.007
MFSD5 isoform 2 (UniProt Q6N075) -0.065
MEAK7 (UniProt Q6P9B6) 0.026
MCCC2 (UniProt Q9HCC0) -0.05
ITIH4 (UniProt Q14624) -0.124
KNTC1 (UniProt P50748) -0.076
MFGE8 (UniProt Q08431) -0.018
KCT2 (UniProt Q8NC54) 0.031
MAPK9 (UniProt P45984) 0
LSS (UniProt P48449) -0.001
